Drawing on PubChem BioAssay (NCI), this text covers growth for 40 molecules.

The panel holds about 83,000 compounds, 20% with a hit somewhere; the sample as a whole holds those more often.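 A percent growth of 40 corresponds to 60% growth inhibition; 0 means no net growth; -100 means all cells died. Active threshold: below 10.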 Activity calls are given as the source filed them.

The subject of this test is HL-60(TB) leukemia. Nature of the test: NCI-60 one-dose screen, 48 h (100 = growth as untreated, 0 = no growth, -100 = all killed). Particulars: 10 µM unless noted.
`CC(=O)O[C@@H]1/C=C/C(=O)N[C@@H](C)CCC/C=C/[C@@H]2CCC[C@H]21`: the growth was 99.8% (inactive).

Consider `C[C@H](C(=O)N[C@@H](Cc1ccc(-c2ccccc2)cc1)C(=O)NC1CC(C)(C)NC(C)(C)C1)c1ccc(-c2ccccc2)c(F)c1`, for which the growth is -59.1% (active).

`CCn1cc(-c2ccnc3[nH]c(-c4cccc(CN(C)C)c4)cc23)c(-c2ccc(NC(=O)N(C)C)cc2)n1`: the growth was -40.6% (active).

Turning to `Cc1ccc(N(CC(=O)Nc2ccc(S(=O)(=O)N3CCC(N4CCCC4)CC3)cc2)S(=O)(=O)c2ccc(Cl)cc2)cc1`, the growth is -51.5% (active).

On to `CNC(=S)N/N=C/CSC/C=N/NC(=S)NC`, for which the growth is 85% (inactive).

Consider `Cc1[nH]c2ccccc2c1/C=N/Nc1ncnc2sc3c(c12)CCN(CC(=O)OC(C)(C)C)C3`, for which the growth is 12.5% (inactive).

In the case of `CC1=C(O)C(=O)C(c2c(C)cc(C)c(Br)c2C)=C(O)C1=O`, the growth was 53.4% (inactive).

Regarding `Cc1cc(NS(=O)(=O)c2ccc(-c3cnc(C4CC4)o3)cc2)ccc1Cl`, the growth is 0.815% (active).

On to `COc1cc(-c2nccc3[nH]c(-c4ccc5cc[nH]c5c4)nc23)cc(OC)c1OC`, for which the growth is -48.7% (active).

For `Cc1c(C(=O)NCCC(=O)NO)sc2ncnc(Nc3ccc(NC(=O)Nc4cccc(C(F)(F)F)c4)cc3)c12`, the growth was 105% (inactive).

Take `COc1ccc(OC)c([N+](=O)[O-])c1C=O`: the growth was 88.2% (inactive).

For the molecule `C=C(NC(=O)[C@H](C(C)C)N(C)c1cccc2[nH]ccc12)C(=O)OC`, the growth was 109% (inactive).

On to `CCCCCCCCCCC(C(O)c1ccccc1)N1CCCCC1` (stereo not given), for which the growth was -28.5% (active).

For the molecule `CNS(=O)(=O)c1n[nH]nc1-c1cc(C(C)(C)C)c(O)c(C(C)(C)C)c1`, the growth is 95% (inactive).

As to `Cc1c2c(c(C)c3c1oc1cc(O)ccc13)C(=O)N(CCN1CCCCC1)C2=O`, the growth was 99.3% (inactive).

On to `O=C(Nc1nc2ccc(OC(F)(F)F)cc2s1)c1ccc(F)cc1`, for which the growth is 14.3% (inactive).

Consider `CCOC(=O)c1ccc(NC(=O)Nc2nncs2)cc1`, for which the growth was 5.62% (active).

Consider `COc1ccccc1NC(=O)C1CC(c2ccc(F)cc2)=NO1` (stereo not given), for which the growth is 103% (inactive).

For `N=C(N)c1ccc(-c2ccc(-c3ccc(Cl)cc3Cl)o2)cc1`, the growth is -60.8% (active).

On to `Cc1ccc(N)cc1F`, for which the growth is 120% (inactive).

For the molecule `C=C(C)[C@@H]1CC[C@]2(C(=O)O)CC[C@]3(C)[C@H](CC[C@@H]4[C@@]5(C)C/C(=C/c6ccco6)C(=O)C(C)(C)[C@@H]5CC[C@]43C)[C@@H]12`, the growth is -17.2% [100 µM] (active).

As to `O=C(/C=C/C12c3ccccc3C(c3ccccc31)C1C(=O)NC(=O)C12)c1ccc(Cl)cc1` (stereo not given), the growth was -6.98% (active).

For `NCCOc1ncccc1/C=C1\c2ccccc2-c2ccc(C(F)F)cc21`, the growth is -3.26% (active).

With `CCN(CC)CCCNc1c2ccc(Cl)cc2nc2ccc(OC)cc12`, the growth was -50.3% (active).

On to `COC(=O)[C@@H]1CCCN1C(=O)[C@@H]1CCCN1C(=O)[C@H](Cc1ccccc1)NC(=S)Nc1cc(C(F)(F)F)cc(C(F)(F)F)c1`, for which the growth was 55.7% (inactive).

In the case of `CSc1nc2ccc(C)cc2cc1/C=N/O`, the growth was 91.6% (inactive).

As for `CC(C)(C)OC(=O)Nc1ccc2c(c1)C(NC(=O)Nc1cccc(C#N)c1)CC(C)(C)O2` (stereo not given), the growth is 5.38% (active).

As to `Nc1cc(C(F)(F)F)c(-c2cc(N3CCOCC3)nc(N3CCOCC3)n2)cn1`, the growth is -41.3% (active).

For `CCOC(=O)C(=Cc1ccc(C#N)cc1)C(=O)OCC`, the growth is -33.2% (active).

On to `CN(C)N=Nc1nn(C(=O)Nc2ccc(Cc3ccccc3)cc2)c2ccccc12`, for which the growth was 21.4% (inactive).

Consider `O=C(N/N=c1/ccoc2cccnc12)N1CCN(c2ncccn2)CC1`, for which the growth is 44.2% (inactive).

As for `CN([N-]C(=O)CC(=O)[N-]N(C)C(=S)c1ccccc1)C(=S)c1ccccc1.[Cu+2]`, the growth was -15.6% (active).

In the case of `CN1C(=O)CNC(=O)[C@H](NC(=O)c2nc3ccccc3cc2O)CSSC[C@H]1C(=O)NCCc1nc2ccccc2cc1O`, the growth was -36.8% (active).

As for `O=[N+]([O-])c1ccc(-c2nc(Cl)c3c(n2)CCCC3)o1`, the growth is 93.8% (inactive).

For the molecule `Cc1ccc(O)c(NC(=O)c2ccc(CNc3ccnc(C(F)(F)F)c3)cc2)c1`, the growth was 9.24% (active).

With `COc1ccc(/C=C/C(=O)NCCO)cc1`, the growth was 93.6% (inactive).

With `COc1ccc(-c2cc3c4c(nc5ccccc5c4c2)CC(c2cc(OC)c(OC)c(OC)c2)O3)cc1` (stereo not given), the growth was 106% (inactive).

As to `C=CCc1cc(OC)c(OC)c(OC)c1`, the growth was 78.7% (inactive).

Take `O=c1c2c(c3ccccc3n1-c1ccccc1)NC(=S)NC2c1ccc(Cl)cc1` (stereo not given): the growth is 22.1% (inactive).

As to `OC(COc1ccccc1Cl)CN1CCN(c2cccc(Cl)c2)CC1` (stereo not given), the growth is 112% (inactive).
